# Reference: PubChem BioAssay
# Activity calls are given as the source filed them.
# Key:
# [1] = tested on: Human papillomavirus type 1a protein E7 (residues 44-93); assay: HPV1a E7 fragment binders on microarrays, primary screen, biochemical, small-molecule microarray, residues 44-93, 635 nm fluorescence (AID 1108); settings: small-molecule microarray binding, fluorescence 635 nm; higher = more signal;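 further: E7 fragment applied at 1 µg/mL in TBST for 1 h at 4 C; score combines spot fluorescence with its signal to noise ratio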
# [2] = modulators of HCV replicon luciferase signal, primary screen, HCV replication inhibitor project, Huh7 cells, luciferase reporter (AID 1109); settings: 48 h, higher = more signal;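 further: huh7 hepatoma cells harbouring a luciferase neomycin HCV replicon reporter; luciferase luminescence as measure of HCV replicon replication; test concentration not given here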
# [3] = target: Left-right determination factor 2 (Homo sapiens) (UniProt O00292); assay: LEFTY2 binders on small-molecule microarrays, primary screen, biochemical, small-molecule microarray, 635 nm fluorescence scan (AID 1110); settings: LEFTY2 binding, higher = more signal
# Left-right determination factor 2 (Homo sapiens), sequence (O00292 whole entry, looked up): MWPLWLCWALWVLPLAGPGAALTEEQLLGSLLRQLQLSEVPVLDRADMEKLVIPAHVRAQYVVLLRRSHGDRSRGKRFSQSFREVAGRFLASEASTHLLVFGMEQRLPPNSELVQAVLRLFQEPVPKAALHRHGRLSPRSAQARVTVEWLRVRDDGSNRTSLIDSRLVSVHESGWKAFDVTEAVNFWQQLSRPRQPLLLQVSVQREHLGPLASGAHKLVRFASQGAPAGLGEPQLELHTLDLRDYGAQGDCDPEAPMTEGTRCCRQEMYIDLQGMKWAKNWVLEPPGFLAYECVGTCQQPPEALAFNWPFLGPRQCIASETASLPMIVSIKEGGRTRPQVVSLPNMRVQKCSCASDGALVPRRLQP
# [4] = target: Calmodulin-1 (Homo sapiens) (UniProt P0DP23); assay: CALM1 binders on microarrays, EGTA buffer, profiling panel, biochemical, small-molecule microarray, Cy5-labelled CALM1 (AID 1111); settings: Cy5-CALM1 binding fluorescence, higher = more signal;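 further: labelled calmodulin applied in Tris saline Tween buffer holding calcium plus EGTA and DTT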
# [5] = target: Calmodulin-1 (Homo sapiens) (UniProt P0DP23); assay: calcium-bound CALM1 binders on microarrays, profiling panel, artefact control for SMM control-protein annotation, biochemical, small-molecule microarray, Cy5-labelled CALM1, plus calcium (AID 1112); settings: Cy5-CALM1 binding fluorescence, higher = more signal;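 further: score merges spot fluorescence with signal to noise from triplicate slides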
# [6] = small-molecule microarray binders of probe aWnt5a, primary screen, biochemical, biotinylated probe, 635/667 nm fluorescence (AID 1113); settings: higher = more signal;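 further: score merges 667 nm fluorescence intensity with signal-to-noise per printed feature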
# [7] = small-molecule microarray binders of probe aShh, primary screen, biochemical, biotinylated probe, 635/667 nm fluorescence (AID 1114); settings: higher = more signal;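 further: probe is biotin-labelled aShh protein from a stem cell growth factor screen; measures binding of labelled protein to compounds printed on the slide; score merges feature fluorescence at 667 nm with signal-to-noise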
# [8] = small-molecule microarray binders of probe aNog, primary screen, biochemical, biotinylated probe, 635/667 nm fluorescence (AID 1115); settings: higher = more signal;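 further: probe is biotinylated aNog protein used at 0.15 µg/mL for 1 h at 4 C; z-score combines 667 nm fluorescence of each spot with its signal to noise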
# [9] = target: Torsin-1A-interacting protein 1 (Homo sapiens) (UniProt Q5JTV8); assay: LAP1 binders from COS7 cell lysate, primary screen, small-molecule microarray, 635/667 nm fluorescence (AID 1116); settings: COS7-hLAP1 lysate binding, 635 nm fluorescence, higher = more signal
# Torsin-1A-interacting protein 1 (Homo sapiens), sequence (Q5JTV8 whole entry, looked up): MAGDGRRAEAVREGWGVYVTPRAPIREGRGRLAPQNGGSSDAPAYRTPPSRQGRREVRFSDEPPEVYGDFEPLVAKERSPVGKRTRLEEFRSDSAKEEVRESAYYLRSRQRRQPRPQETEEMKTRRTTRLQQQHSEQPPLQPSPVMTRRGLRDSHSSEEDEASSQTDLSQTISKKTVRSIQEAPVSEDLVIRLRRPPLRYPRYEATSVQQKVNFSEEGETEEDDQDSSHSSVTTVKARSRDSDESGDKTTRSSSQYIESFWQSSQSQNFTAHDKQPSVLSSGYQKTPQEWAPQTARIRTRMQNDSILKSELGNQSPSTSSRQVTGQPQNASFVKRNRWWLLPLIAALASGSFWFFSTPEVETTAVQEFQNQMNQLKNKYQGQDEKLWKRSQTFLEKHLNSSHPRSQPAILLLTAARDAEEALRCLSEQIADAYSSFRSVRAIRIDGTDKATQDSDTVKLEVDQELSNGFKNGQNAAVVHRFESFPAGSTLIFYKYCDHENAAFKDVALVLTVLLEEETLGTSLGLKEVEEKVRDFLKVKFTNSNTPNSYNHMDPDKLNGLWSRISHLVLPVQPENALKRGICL
# [10] = target: Alpha-bungarotoxin (Bungarus multicinctus) (UniProt P60615); assay: alpha-bungarotoxin binders on microarray, profiling panel, artefact control for SMM control protein annotation, biochemical, small-molecule microarray, Alexa647 label, 635/667 nm fluorescence (AID 1117); settings: alpha-BTX-A647 binding fluorescence, higher = more signal
# Alpha-bungarotoxin (Bungarus multicinctus), sequence (P60615 whole entry, looked up): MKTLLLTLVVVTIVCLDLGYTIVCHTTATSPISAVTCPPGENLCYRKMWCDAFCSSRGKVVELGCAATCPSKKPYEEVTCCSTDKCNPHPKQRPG
# Albumin (Bos taurus) = Albumin (Bos taurus) (UniProt P02769); assay: bovine serum albumin binders on microarray, profiling panel, artefact control for SMM control protein annotation, biochemical, small-molecule microarray, Alexa647 label, 635/667 nm fluorescence (AID 1118); settings: BSA-A647 binding, fluorescence 635 nm, higher = more signal;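 further: score merges 667 nm emission intensity and signal-to-noise per printed compound spot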
# Albumin (Bos taurus), sequence (P02769 whole entry, looked up): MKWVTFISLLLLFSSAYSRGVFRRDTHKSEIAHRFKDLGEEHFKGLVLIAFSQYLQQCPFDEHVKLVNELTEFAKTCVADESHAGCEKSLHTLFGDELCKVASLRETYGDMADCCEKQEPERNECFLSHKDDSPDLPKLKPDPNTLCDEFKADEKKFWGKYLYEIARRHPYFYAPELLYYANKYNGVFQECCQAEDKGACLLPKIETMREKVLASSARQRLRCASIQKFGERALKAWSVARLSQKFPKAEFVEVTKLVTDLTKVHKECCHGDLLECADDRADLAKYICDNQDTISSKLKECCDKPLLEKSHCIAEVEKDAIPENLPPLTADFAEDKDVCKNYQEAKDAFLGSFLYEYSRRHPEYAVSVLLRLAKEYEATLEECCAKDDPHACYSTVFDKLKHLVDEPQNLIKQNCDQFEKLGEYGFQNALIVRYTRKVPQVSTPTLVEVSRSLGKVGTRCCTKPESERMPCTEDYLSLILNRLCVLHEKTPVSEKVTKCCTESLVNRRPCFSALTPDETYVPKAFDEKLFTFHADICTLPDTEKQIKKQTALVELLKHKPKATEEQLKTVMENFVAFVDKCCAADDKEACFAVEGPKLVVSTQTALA
# [11] = small-molecule microarray binders of probe aXIP, primary screen, biochemical, NeuroSMM set, 635/667 nm fluorescence (AID 1119); settings: higher = more signal, called active from +8 up or from −8 down;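 further: probe is the protein aXip251-270 applied at 1 µg/mL to compound-printed slides; binding of probe to printed compounds measured as 667 nm fluorescence plus signal to noise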
# [12] = small-molecule binders of probe aNOTCH3, primary screen, biochemical, small-molecule microarray, 635/667 nm fluorescence (AID 1120); settings: higher = more signal;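 further: probe is a biotin-tagged antibody raised against NOTCH3 rather than NOTCH3 protein; score merges spot fluorescence near 667 nm with spot signal to noise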
# [13] = small-molecule binders of probe aNOTCH2, primary screen, biochemical, small-molecule microarray, 635/667 nm fluorescence (AID 1121); settings: higher = more signal;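 further: score merges feature fluorescence read at 667 nm with its signal to noise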
# [14] = target: Carbonic anhydrase 2 (Homo sapiens) (UniProt P00918); assay: CAII small-molecule binders, profiling panel, biochemical, small-molecule microarray, Alexa647-labelled CAII (AID 1122); settings: CAII-A647 binding fluorescence, higher = more signal
# [15] = COS7 lysate on small-molecule microarray, probe aHis, 635 nm (AID 1123); settings: COS7 cell lysate, fluorescence, higher = more signal;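 further: z-score combines 667nm fluorescence intensity with signal-to-noise per printed compound spot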
# [16] = compound binding in COS7 lysate, probe aLAP1, primary screen, cell lysate, small-molecule microarray (AID 1124); settings: probe aLAP1, fluorescence, higher = more signal;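 further: lysate comes from COS7 cells expressing LAP1 and is applied at 0.3 µg/mL; score merges spot fluorescence near 667 nm with signal-to-noise over triplicate slides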
# Sam68 (KHDRBS1) = assay: Sam68 small-molecule binders, primary screen, biochemical, small-molecule microarray, 635 nm fluorescence (AID 1125); settings: small-molecule microarray binding, higher = more signal;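 further: score merges 667 nm channel intensity with signal to noise over triplicate slides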
# [17] = tested on: Chordin-like protein 2 (CHRDL2); assay: CHRDL2 small-molecule binders, primary screen, biochemical, small-molecule microarray, 635 nm fluorescence (AID 1126); settings: small-molecule microarray binding, fluorescence 635 nm; higher = more signal;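 further: printed compound slides probed with Chrdl2 protein at 4 µg/mL for 1 h at 4 C; score merges 667 nm emission intensity with signal to noise over three replicate slides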
# [18] = target: Concanavalin-A (Canavalia ensiformis) (UniProt P02866); assay: ConA small-molecule binders, primary screen, artefact control for SMM control protein annotation, biochemical, small-molecule microarray, Alexa647 label, 635 nm (AID 1127); settings: ConA-A647 binding fluorescence, higher = more signal;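 further: z combines 667 nm emission intensity with signal-to-noise across three replicate slides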
# Concanavalin-A (Canavalia ensiformis), sequence (P02866 whole entry, looked up): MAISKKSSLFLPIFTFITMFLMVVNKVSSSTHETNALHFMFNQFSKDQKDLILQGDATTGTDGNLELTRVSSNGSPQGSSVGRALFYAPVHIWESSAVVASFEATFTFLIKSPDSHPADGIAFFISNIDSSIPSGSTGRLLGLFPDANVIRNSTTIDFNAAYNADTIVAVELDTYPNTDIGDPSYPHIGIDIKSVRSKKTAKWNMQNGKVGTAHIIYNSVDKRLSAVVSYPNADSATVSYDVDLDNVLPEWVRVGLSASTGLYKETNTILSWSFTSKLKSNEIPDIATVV
SMILES,composite z-score [1],z-score [2],composite z-score [3],composite z-score [4],composite z-score [5],composite z-score [6],composite z-score [7],composite z-score [8],composite z-score [9],composite z-score [10],composite z-score (Albumin (Bos taurus)),composite Z-score [11],composite z-score [12],composite z-score [13],composite z-score [14],composite z-score [15],composite z-score [16],composite z-score (Sam68 (KHDRBS1)),composite z-score [17],composite z-score [18]
CCCNC(=O)[C@@]1(c2ccc([N+](=O)[O-])cc2)CC(=O)N(C2CCCCC2)[C@@H]1c1ccc(CO)cc1I,0.198,-2.64,-0.101,0.647,0.587,0.108,0.166,1.44,1.33,1.6,0.529,0.116 (inactive),-0.0328,-0.0635,0.71,1.73,0.521,1.25,-0.0452,1.07
C[n+]1ccc(CCCO)cc1,-0.225,-0.125,0.0525,-0.628,0.371,-0.0462,0.475,-0.253,1.26,-0.739,-0.911,0.165 (inactive),0.182,-0.0211,0.321,2.53,1.6,0.0844,0.127,-0.0858
COc1cc2c(cc1OC)CN(C(=O)[C@@H]1[C@H]3C(=O)O[C@H](c4ccccc4)[C@H](c4ccccc4)N3[C@H](c3ccccc3OCCO)[C@@]13C(=O)Nc1ccc(C#CC4(O)CCCCCC4)cc13)CC2,1.35,-2.18,0.246,0.545,0.222,-0.0685,0.0048,0.151,1.34,1.56,0.319,0.428 (inactive),0.0316,-0.0859,0.527,1.48,0.829,1.3,0.334,1.13
COc1cc(CO)cc(I)c1O[C@H]1C=C(C(=O)NCCO)C[C@@H](N(Cc2ccc(F)cc2)C(=O)C2CCCO2)[C@@H]1O (stereo not given in full),-0.284,0.561,0.407,-0.0131,-0.402,-0.124,-0.338,-0.0312,-0.0829,0.988,-0.53,-0.77 (inactive),-0.154,-0.0781,-0.124,-0.248,-0.144,0.0803,0.325,-0.422
CCOC(=O)C[C@H]1[C@H](OC(=O)c2ccc(-c3ccccc3)cc2)[C@@H](NC(=O)C2CCCCC2)c2cc(OCCCO)ccc2N1C(=O)c1ccccc1,0.959,-1.84,0.365,0.413,-0.0071,-0.0822,-0.123,-0.232,-0.241,0.0785,0.236,-0.6 (inactive),0.172,-0.152,0.0455,0.92,0.0846,0.957,0.372,0.949
CCCN1C(=O)[C@]2(Cc3ccccc3)N=C(c3ccc(OCCCO)cc3)O[C@@H]2c2ccccc21,1.06,-2.7,0.118,1.14,-0.422,0.027,-0.231,-0.646,0.42,1.33,0.727,-0.659 (inactive),-0.0345,-0.142,0.537,1.86,0.335,1.28,0.777,1.14
COc1ccc(NC(=O)O[C@H]2[C@H](OC(=O)Nc3ccc4c(c3)OCO4)[C@@H](OC(=O)Nc3ccc4c(c3)OCO4)[C@@H](OC)O[C@@H]2CO)cc1,1.38,-0.802,0.0093,1.88,-0.56,-0.0478,0.365,0.966,1.29,0.663,0.837,0.622 (inactive),0.121,-0.0116,0.442,2.71,0.714,1.29,0.143,1.11
C[C@]12C(=O)N(CCCCCCO)[C@@H]3C(=O)N(c4ccc(Cl)cc4)CC=CC31O[C@@H]1/C=C\CCCOC(=O)C12 (stereo not given in full),-0.358,-0.67,-1,-0.821,-0.559,0.0297,-0.0813,0.782,0.121,-0.0604,0.377,1.82 (inactive),-0.16,-0.136,0.695,2.08,-0.133,0.488,-1.75,-0.403
CC(C)N1CC=CC23O[C@@H]4C=CCCOC(=O)C4[C@H]2C(=O)N(CCO)[C@@H]3C1=O (stereo not given in full),-0.478,0.516,-0.289,-0.343,-0.348,-0.224,-0.282,-0.0852,-0.494,-0.048,0.0894,-0.455 (inactive),-0.305,-0.125,0.763,-0.548,0.199,-0.354,-0.414,0.172
